Reference: PubChem BioAssay
Several values for one entry are separate records, joined by “and”; a condition that tells them apart may be missing. Equal values may be shown once. More than one record can exist for a structure, and the calls need not agree. Activity calls are given as the source filed them.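 Rule for the calls, unless noted: active = compounds lowering colon cancer cell viability after pretreatment blocking the GSK3B kinase; inactive = the rest.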

Key:
[1] = Wnt pathway potentiators raising nuclear beta-catenin – imaging, WNT3A-conditioned medium, mouse C2C12, NPC library, primary screen (AID 1117326; in the data active = nuclear beta-catenin stimulation mostly above about 4.2%, no sharp cut-off; inactive = mostly below about 10%; note: reference of the scale not given here); details: stronger effect = higher value
[2] = stimulators of insulin release from INS-1E, primary screen, cell-based, 5 mM glucose, NPC library (AID 1117329;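 active = compound raises insulin release from rat beta cells at 5 mM glucose, no numeric limit stated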; note: reference of the scale not given here); details: rat INS-1E insulin secretion, at 10 µM, stronger effect = higher value
[3] = growth inhibition of GSK3B-pretreated HCT116 cells – cell-based, CellTiter-Glo, 0.2 to 20 µM (AID 1117336); details: HCT116 viability after GSK3B inhibitor, at 20 µM, stronger effect = higher value
[4] = inhibition of endothelial tube formation, primary screen, imaging, VEGF stimulated, CD31 staining, tube area, NPC library (AID 1117340;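 active = compound that reduces growth-factor-driven endothelial tube area in a mixed cell culture, no cutoff stated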); details: VEGF-stimulated ADSC/ECFC co-culture, at 10 µM, stronger effect = higher value
[5] = GLP1 release stimulators, primary, NCI-H716, NPC library (AID 1117341;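 active = compound raises GLP1 secretion from the human gut endocrine cells, with no numeric limit stated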; note: reference of the scale not given here); details: NCI-H716 cells, at 10 µM, stronger effect = higher value
[6] = HCT116 colon cancer cell growth inhibition, primary screen, CellTiter-Glo luminescence, NPC library (AID 1117342;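 active = compounds that lower survival of HCT116 colon cancer cells in the luminescence readout, no numeric limit stated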); details: at 20 µM (top of the series)
[7] = reduced SW480 viability measured with CellTiter-Glo, NPC library, primary (AID 1117343;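 active = compounds that lower viability of the colon cancer cells in the luminescence readout, with no numeric limit stated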); details: CellTiter-Glo luminescence; at 20 µM (top of the series)
[8] = NPC library primary testing for decreased DLD-1 cell viability via CellTiter-Glo (AID 1117346;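 active = compounds that lower survival of DLD-1 colon cancer cells in the luminescence readout, no cutoff given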); details: DLD-1 viability, CellTiter-Glo luminescence; at 20 µM (top of the series)

Row | SMILES | nuclear beta-catenin stimulation ([1]; at 10 µM) | nuclear beta-catenin stimulation ([1]; stimulation, at 2 µM) | insulin secretion stimulation [2] | viability decrease [3] | tube area decrease [4] | GLP1 secretion stimulation [5] | inhibition of viability [6] | viability decrease (inhibition) [7] | viability decrease (inhibition) [8]
1 | CCCCC/C(C=O)=C\c1ccccc1 | 0.8% (inactive) | 4.5% | 1% (inactive) | -20.6% (inactive) | 30.3% (inactive) | 0.1% (inactive) | 1.1% (inactive) | 12.8% (inactive) | -11.3% (inactive)
2 | COc1ccc(CC2c3cc(OC)c(OC)cc3CCN2CCC(=O)OCCCCCOC(=O)CCN2CCc3cc(OC)c(OC)cc3C2Cc2ccc(OC)c(OC)c2)cc1OC (stereo unspecified) | -1.1% (inactive) | 0.5% | 2.2% (inactive) | -6.9% (inactive) | -3.5% (inactive) | -3.9% (inactive) | -6.4% (inactive) | 39.7% (inactive) | -10.6% (inactive)
3 | CCCCC(CC)COC(=O)/C=C/c1ccc(OC)cc1 (stereo unspecified) | -1.6% (inactive) | -0.8% | 2.6% (inactive) | 5.9% (inactive) | 3.3% (inactive) | 0.8% (inactive) | 15.9% (inactive) | -7.2% (inactive) | 3.7% (inactive)
4 | Cc1cccc(C)c1OCC(=O)N[C@@H](Cc1ccccc1)[C@@H](O)C[C@H](Cc1ccccc1)NC(=O)[C@H](C(C)C)N1CCCNC1=O | 2% (inactive) | -0.1% | 2.4% (inactive) | 67.4% (active) | 2% (inactive) | 1.5% (inactive) | 43.5% (inactive) | 80.2% (active) | 73.5% (active)
5 | O=C1OC2(c3ccccc31)c1cc(Br)c(O)c(Br)c1Oc1c2cc(Br)c(O)c1Br | -0.8% (inactive) | -2.9% | 0.5% (inactive) | 32.8% (inactive) | -24.2% (inactive) | 17.7% (inactive) | 7.8% (inactive) | 24.1% (inactive) | -5.4% (inactive)
6 | N[C@@H](CSCCCO)C(=O)O | -1.1% (inactive) | 1.4% | -0.6% (inactive) | -4.55% (inactive) | 1.7% (inactive) | -0.3% (inactive) | -17.6% (inactive) | 17.3% (inactive) | -1.1% (inactive)
7 | COC(=O)C1=C(C)NC(C)=C(C(=O)OCCc2ccc(N3CCN(C(c4ccccc4)c4ccccc4)CC3)cc2)C1c1cccc([N+](=O)[O-])c1 (stereo unspecified) | 2.5% (inactive) | 0.7% | 0% (inactive) | 14.1% (inactive) | 44.2% (active) | -3.4% (inactive) | 32.3% (inactive) | 39.1% (inactive) | -1.2% (inactive)
8 | Nc1c(N=Nc2ccc(-c3ccc(N=Nc4cc(S(=O)(=O)O)c5ccccc5c4N)cc3)cc2)cc(S(=O)(=O)O)c2ccccc12 | -3.3% (inactive) | 0.3% | 2% (inactive) | -26.6% (inactive) | 16.8% (inactive) | -1.7% (inactive) | -132% (inactive) | -0.2% (inactive) | -66.6% (inactive)
9 | CC(C)(C)C1CCC(CC2=C(O)c3ccccc3C(=O)C2=O)CC1 (stereo unspecified) | 2% (inactive) | -0.5% | -0.2% (inactive) | 110% (active) | 109% (active) | 5.8% (inactive) | 106% (active) | 140% (active) | 98.4% (active)
10 | Cc1ccccc1C(=O)N1CC/C(=N\OS(=O)(=O)O)c2ccc(Cl)cc21 | 0.7% (inactive) | -1.3% | 3.05% (inactive) | 19.7% (inactive) | -2.3% (inactive) | 3.1% (inactive) | 1.4% (inactive) | -15.6% (inactive) | -6.4% (inactive)
11 | O=C(N/N=C/c1ccccc1O)c1ccncc1 | 32.2% (inactive) | 11.1% | -1.6% (inactive) | 94.3% (active) | 86.7% (active) | 2.1% (inactive) | 88.7% (active) | 106% (active) | 57.8% (active)
12 | COC(=O)c1cc(S(N)(=O)=O)ccc1OC | 0.9% (inactive) | 1.4% | -0.15% (inactive) | -6.1% (inactive) | 1.6% (inactive) | 0.1% (inactive) | -5.9% (inactive) | -8.9% (inactive) | -2.9% (inactive)
13 | CCOC(=O)c1ccc(NC(=O)CN2CCCCC2)cc1 | 0.5% (inactive) | -1.8% | 3.5% (inactive) | 18.5% (inactive) | 0.1% (inactive) | 0.9% (inactive) | 50.7% (active) | 24.7% (inactive) | 5.8% (inactive)
14 | CCNC(=O)NCc1cccc(Cl)c1 | -1.7% (inactive) | -0.5% | 2.2% (inactive) | -2% (inactive) | 13.7% (inactive) | -2.9% (inactive) | 1.1% (inactive) | 1.2% (inactive) | -6.8% (inactive)
15 | COc1ccc(C(C#N)C(C)C)cc1OC (stereo unspecified) | -1.8% (inactive) | 0.3% | 2.2% (inactive) | -24.5% (inactive) | 9.3% (inactive) | -3.4% (inactive) | 13.4% (inactive) | -4.7% (active) | -19.9% (inactive)
16 | CCCOC(C(=O)OC1CCN(C)CC1)(c1ccccc1)c1ccccc1 | 0.8% (inactive) | 1.5% | 0.3% (inactive) | 54.2% (active) | 19.1% (inactive) | 21.3% (active) | 84.8% (active) | 107% (active) | 57.7% (active)
17 | NC(CSCC(=O)O)C(=O)O (stereo unspecified) | 0.1% (inactive) | 1.5% | -0.7% (inactive) | -2.5% (inactive) | 18.6% (inactive) | -2.3% (inactive) | 0.7% (inactive) | 0.9% (inactive) | -5.3% (inactive)
18 | O=[N+]([O-])c1nccn1CO[C@@H](CO)[C@H](O)CO | -0.2% (inactive) | -0.8% | 1.45% (inactive) | 40% (inactive) | -13.2% (inactive) | -3.1% (inactive) | 7.6% (inactive) | 2.3% (inactive) | -5.8% (inactive)
19 | COc1ccccc1OC(=O)Oc1ccccc1OC | 1.1% (inactive) | 0.3% | -2.4% (inactive) | 6.05% (inactive) | 14.8% (inactive) | 1.6% (inactive) | 3.6% (inactive) | 31.6% (inactive) | 14.4% (inactive)
20 | OC[C@@H](O)[C@H](O)[C@H](O)[C@@H](O)CO | 0.7% (inactive) and 2.5% (inactive) | -0.3% and 1% | 0.1% (inactive) and 1.8% (inactive) | -25.2% (inactive) and 11.4% (inactive) | 3.7% (inactive) and 50.5% (active) | 0.3% (inactive) and -1.2% (inactive) | -3.33% (inactive) and -2.5% (inactive) | 4.1% (inactive) and 1.5% (inactive) | -1.5% (inactive) and -4.9% (inactive)
21 | CC(C=CC1=C(C)CCCC1(C)C)=CC=CC(C)=CC(=O)Oc1c(C)c(C)c2c(c1C)CC[C@@](C)(CCC[C@H](C)CCC[C@H](C)CCCC(C)C)O2 | 2.1% (inactive) | 2.2% | 2.9% (inactive) | 2.5% (inactive) | -4.2% (inactive) | 2.3% (inactive) | 32.1% (inactive) | -36.9% (inactive) | 4% (inactive)
22 | COC[C@@H](c1ccc(C(F)(F)F)cc1)N1CCN(C2(C)CCN(C(=O)c3c(C)ncnc3C)CC2)C[C@H]1C | 2.4% (inactive) | 2.3% | 2.8% (inactive) | -44.2% (inactive) | 32% (inactive) | 3.1% (inactive) | 11.1% (inactive) | -3% (inactive) | 3.5% (inactive)
23 | CC(NN)c1ccccc1 (stereo unspecified) | 1.9% (inactive) | -2.2% | 3.35% (inactive) | 13.8% (inactive) | -6.7% (inactive) | -0.4% (inactive) | 9.9% (inactive) | 4.9% (inactive) | 14.8% (inactive)
24 | CC[C@@H]([C@H](C)O)n1ncn(-c2ccc(N3CCN(c4ccc(OC[C@@H]5CO[C@@](Cn6cncn6)(c6ccc(F)cc6F)C5)cc4)CC3)cc2)c1=O | 51.6% (active) | 8.2% | 1.4% (inactive) | 11.8% (inactive) | 97.9% (active) | 4.8% (inactive) | 77.7% (active) | 83.8% (active) | 24.1% (inactive)
25 | CCCCCCCC/C=C/C(=O)O | 1.3% (inactive) | 0.6% | 1.9% (inactive) | -52.2% (inactive) | -10.1% (inactive) | -3.8% (inactive) | 5.93% (inactive) | 85.3% (active) | 45% (inactive)
26 | C[C@H]1NCc2cc(-c3ccc4c(=O)c(C(=O)O)cn(C5CC5)c4c3OC(F)F)ccc21 | 4.5% (inactive) | 1.3% | 0.3% (inactive) | 2.4% (inactive) | 9.5% (inactive) | -0.7% (inactive) | 20.1% (inactive) | -3.4% (inactive) | 2.9% (inactive)
27 | CN1[C@@H]2CC[C@H]1CC(NC(=O)n1c(=O)[nH]c3ccccc31)C2 (stereo partly specified) | 1.7% (inactive) | 1% | 0.4% (inactive) | -2.9% (inactive) | -4.6% (inactive) | 2.8% (inactive) | 23.7% (inactive) | 5.3% (inactive) | -7.7% (inactive)
28 | CC(C)[C@H]1CC[C@H](C)C[C@H]1O | -2.2% (inactive) | -0.8% | 2.4% (inactive) | 2% (inactive) | -11.4% (inactive) | 7.7% (inactive) | 8.8% (inactive) | 17.2% (inactive) | 5.7% (active)
29 | CCN1CCCC1=O | -0.1% (inactive) | 2.9% | 2.6% (inactive) | 18.7% (inactive) | -19.9% (inactive) | 4.1% (inactive) | -2.03% (inactive) | -20.4% (inactive) | -9.9% (inactive)
